# Experimental data: the supplement of paper PMC6411743
# ± gives the standard deviation of the averaged measurements. Targets with the largest changes are over-represented here; the source holds about 6,200 in all.
# Tests used:
# Experiment in all cases: NP40-soluble protein abundance relative to vehicle (solubility fold change) (ratio); higher = more soluble protein in presence of AMP-PNP
# DDX49 = target: T1, DDX49 (UniProt Q9Y6V7)
# T1 sequence (whole entry): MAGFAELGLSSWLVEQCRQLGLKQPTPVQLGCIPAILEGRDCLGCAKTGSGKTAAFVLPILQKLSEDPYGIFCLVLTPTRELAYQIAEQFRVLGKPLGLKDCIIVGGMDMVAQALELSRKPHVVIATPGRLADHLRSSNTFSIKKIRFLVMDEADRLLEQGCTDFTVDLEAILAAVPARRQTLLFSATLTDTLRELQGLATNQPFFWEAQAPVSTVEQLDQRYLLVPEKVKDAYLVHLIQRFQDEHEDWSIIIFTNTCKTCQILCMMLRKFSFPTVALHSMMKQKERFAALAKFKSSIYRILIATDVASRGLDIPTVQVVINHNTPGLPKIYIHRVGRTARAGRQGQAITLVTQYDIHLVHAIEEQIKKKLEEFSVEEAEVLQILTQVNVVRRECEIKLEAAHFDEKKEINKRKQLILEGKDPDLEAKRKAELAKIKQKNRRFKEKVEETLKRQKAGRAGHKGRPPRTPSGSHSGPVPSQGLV
# Summary of the method: (§1)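 In three independent experiments, Jurkat crude lysate made by Dounce homogenisation was treated for 10 min at room temperature and then 3 min at 37 °C with eight concentrations ranging from 0.1 to 10 mM. It was then solubilised with 0.8% NP40 plus benzonase for 60 min at 4 °C and ultracentrifuged. The supernatant was TMT-labelled for LC-MS/MS, and each value is the fold change against the detergent-processed vehicle for the same replicate, using vsn-normalised intensities.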
# MAD1L1 = target: T2, MAD1L1 (UniProt Q9Y6D9)
# T2 sequence (whole entry): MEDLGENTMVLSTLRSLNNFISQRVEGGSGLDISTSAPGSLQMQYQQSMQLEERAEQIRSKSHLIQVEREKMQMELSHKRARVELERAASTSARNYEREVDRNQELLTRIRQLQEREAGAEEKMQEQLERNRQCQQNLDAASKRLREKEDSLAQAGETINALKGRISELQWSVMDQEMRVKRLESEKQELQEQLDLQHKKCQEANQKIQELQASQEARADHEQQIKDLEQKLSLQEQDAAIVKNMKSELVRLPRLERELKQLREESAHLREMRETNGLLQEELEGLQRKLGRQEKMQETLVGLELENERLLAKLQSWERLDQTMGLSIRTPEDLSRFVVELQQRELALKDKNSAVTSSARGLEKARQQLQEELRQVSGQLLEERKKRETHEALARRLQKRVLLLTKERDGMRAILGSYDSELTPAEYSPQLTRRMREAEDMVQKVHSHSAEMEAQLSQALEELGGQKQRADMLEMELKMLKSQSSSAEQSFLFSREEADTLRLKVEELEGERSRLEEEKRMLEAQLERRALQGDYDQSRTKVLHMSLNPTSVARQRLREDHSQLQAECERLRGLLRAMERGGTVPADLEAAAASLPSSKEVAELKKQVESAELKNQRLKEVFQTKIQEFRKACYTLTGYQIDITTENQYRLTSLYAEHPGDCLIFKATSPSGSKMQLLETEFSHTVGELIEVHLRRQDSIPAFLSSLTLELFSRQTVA
# Summary of the method: as §1
# OAS3 = target: T3, OAS3 (UniProt Q9Y6K5)
# T3 sequence (whole entry): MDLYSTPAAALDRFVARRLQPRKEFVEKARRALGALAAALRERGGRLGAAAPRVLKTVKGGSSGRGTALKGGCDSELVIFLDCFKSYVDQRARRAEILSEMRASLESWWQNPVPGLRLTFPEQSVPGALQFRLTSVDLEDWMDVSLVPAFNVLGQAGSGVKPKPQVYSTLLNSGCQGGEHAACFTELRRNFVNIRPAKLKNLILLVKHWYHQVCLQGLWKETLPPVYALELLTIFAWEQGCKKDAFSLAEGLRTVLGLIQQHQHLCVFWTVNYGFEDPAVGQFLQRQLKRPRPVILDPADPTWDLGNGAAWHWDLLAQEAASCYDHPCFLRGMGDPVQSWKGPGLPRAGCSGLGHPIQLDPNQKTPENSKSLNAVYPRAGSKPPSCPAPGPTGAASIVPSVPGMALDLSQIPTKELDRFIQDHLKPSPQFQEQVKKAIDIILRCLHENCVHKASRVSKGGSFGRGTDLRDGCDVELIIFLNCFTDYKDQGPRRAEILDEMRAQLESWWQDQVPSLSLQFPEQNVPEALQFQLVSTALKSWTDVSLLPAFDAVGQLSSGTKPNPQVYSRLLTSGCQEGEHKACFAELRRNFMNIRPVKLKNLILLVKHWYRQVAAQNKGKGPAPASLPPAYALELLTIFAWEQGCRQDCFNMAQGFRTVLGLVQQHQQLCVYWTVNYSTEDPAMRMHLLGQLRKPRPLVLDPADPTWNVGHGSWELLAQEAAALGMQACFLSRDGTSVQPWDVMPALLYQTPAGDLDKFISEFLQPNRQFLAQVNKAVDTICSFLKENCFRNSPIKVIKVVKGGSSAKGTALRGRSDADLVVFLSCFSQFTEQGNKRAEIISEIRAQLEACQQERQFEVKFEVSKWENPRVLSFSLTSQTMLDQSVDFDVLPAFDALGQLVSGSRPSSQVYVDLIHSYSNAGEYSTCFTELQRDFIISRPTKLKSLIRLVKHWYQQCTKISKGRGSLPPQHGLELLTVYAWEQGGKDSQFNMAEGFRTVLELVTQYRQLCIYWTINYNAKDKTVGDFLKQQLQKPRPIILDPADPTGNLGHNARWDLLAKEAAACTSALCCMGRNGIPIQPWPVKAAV
# Summary of the method: as §1
# S4R3R2 = S4R3R2 (UniProt Q9NXR5)
# Sequence of S4R3R2 (Q9NXR5 whole entry, one chain of several): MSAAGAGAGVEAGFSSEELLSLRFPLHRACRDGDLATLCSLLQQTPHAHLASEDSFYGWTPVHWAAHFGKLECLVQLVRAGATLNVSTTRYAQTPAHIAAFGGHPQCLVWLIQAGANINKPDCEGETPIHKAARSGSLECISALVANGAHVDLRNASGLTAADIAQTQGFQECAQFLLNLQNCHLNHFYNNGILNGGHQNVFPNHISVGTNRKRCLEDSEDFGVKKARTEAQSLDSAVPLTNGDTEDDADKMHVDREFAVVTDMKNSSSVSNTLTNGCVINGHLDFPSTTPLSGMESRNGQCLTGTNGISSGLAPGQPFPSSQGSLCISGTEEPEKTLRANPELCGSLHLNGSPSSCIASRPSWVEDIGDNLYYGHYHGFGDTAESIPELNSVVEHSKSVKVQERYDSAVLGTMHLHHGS
# Summary of the method: as §1
smiles,measurement,setting,value
Nc1ncnc2c1ncn2[C@@H]1O[C@H](COP(=O)(O)OP(=O)(O)NP(=O)(O)O)[C@@H](O)[C@H]1O [adenylyl imidodiphosphate],NP40-soluble protein abundance,DDX49; concentration: 1mM,1.09 ± 0.076
same,NP40-soluble protein abundance,DDX49; concentration: 2mM,1.13 ± 0.092
same,NP40-soluble protein abundance,DDX49; concentration: 4mM,1.15 ± 0.12
same,NP40-soluble protein abundance,DDX49; concentration: 6mM,1.13 ± 0.1
same,NP40-soluble protein abundance,DDX49; concentration: 8mM,1.15 ± 0.12
same,NP40-soluble protein abundance,DDX49; concentration: 10mM,1.24 ± 0.21
same,NP40-soluble protein abundance,MAD1L1; concentration: 1mM,1.02 ± 0.028
same,NP40-soluble protein abundance,MAD1L1; concentration: 2mM,1.03 ± 0.039
same,NP40-soluble protein abundance,MAD1L1; concentration: 4mM,1.02 ± 0.047
same,NP40-soluble protein abundance,MAD1L1; concentration: 6mM,0.986 ± 0.021
same,NP40-soluble protein abundance,MAD1L1; concentration: 8mM,0.983 ± 0.046
same,NP40-soluble protein abundance,MAD1L1; concentration: 10mM,1 ± 0.057
same,NP40-soluble protein abundance,OAS3; concentration: 1mM,1.01 ± 0.012
same,NP40-soluble protein abundance,OAS3; concentration: 2mM,1.02 ± 0.04
same,NP40-soluble protein abundance,OAS3; concentration: 4mM,1.02 ± 0.032
same,NP40-soluble protein abundance,OAS3; concentration: 6mM,0.998 ± 0.033
same,NP40-soluble protein abundance,OAS3; concentration: 8mM,1.02 ± 0.043
same,NP40-soluble protein abundance,OAS3; concentration: 10mM,0.998 ± 0.018
same,NP40-soluble protein abundance,S4R3R2; concentration: 1mM,1.04 ± 0.031
same,NP40-soluble protein abundance,S4R3R2; concentration: 2mM,1.05 ± 0.063
same,NP40-soluble protein abundance,S4R3R2; concentration: 4mM,1.02 ± 0.027
same,NP40-soluble protein abundance,S4R3R2; concentration: 6mM,1.01 ± 0.041
same,NP40-soluble protein abundance,S4R3R2; concentration: 8mM,0.983 ± 0.011
same,NP40-soluble protein abundance,S4R3R2; concentration: 10mM,0.983 ± 0.022
